This is an account of results in PubChem BioAssay (NCI).

About 83,000 compounds went through this panel and 20% of them were active in at least one assay; those are over-represented in the sample as a whole.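 Single-concentration screen, 48 h exposure, 96-well plates. Endpoint: percent growth. Below 10 = active.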 Values without a mark were called inactive. Calls of active or inactive are those of the source.

Some test systems named below: SN12C renal; UO-31 renal; TK-10 renal; ACHN renal; CAKI-1 renal; A498 renal; CCRF-CEM leukemia; MOLT-4 leukemia.
What all share (assay): NCI-60 one-dose screen, 48 h (100 = growth as untreated, 0 = no growth, -100 = all killed)
Settings in all cases: 10 µM unless noted

Consider `NS(=O)(=O)c1ccc(N2N=C(c3ccc(Br)cc3)CC2c2cn(-c3ccccc3)nc2-c2ccc(Cl)cc2)cc1` (stereo not drawn), for which the growth is 78.6% with SN12C renal; 58.3% with UO-31 renal; 112% in the assay on TK-10 renal; 86.5% in the assay with ACHN renal; 89% with CAKI-1 renal; 113% with A498 renal. For the same compound, the growth with CCRF-CEM leukemia is 70.8%; with MOLT-4 leukemia, 74.8%.

Consider `CCOC(CN1CCN(CC(C)C(=O)c2ccccc2)CC1)c1ccccc1` (stereo not drawn), for which the growth with SN12C renal is 98.6%; in the assay on UO-31 renal, 89%; in the assay with TK-10 renal it was 115%; in the assay on ACHN renal it was 106%; in the assay with CAKI-1 renal, 93.7%; in the assay with A498 renal it was 97.1%. The growth with CCRF-CEM leukemia was 84.7%; with MOLT-4 leukemia it was 105%.

For the compound `COc1ccc2[nH]cc(C(c3ccc(Cl)cc3)N3CCCC3)c2c1` (stereo not drawn), the growth was 109% in the assay on SN12C renal; 59% in the assay with UO-31 renal; 87.6% with TK-10 renal; 93.1% in the assay on ACHN renal; 89.4% with CAKI-1 renal; 70.2% in the assay with CCRF-CEM leukemia. The growth in the assay with MOLT-4 leukemia was 75.1%.

With `Cc1cc(C)c2c(NC(=O)Nc3ccc(Cl)c(Cl)c3)n[nH]c2n1`, the growth with SN12C renal was 103%; in the assay on TK-10 renal it was 112%; with ACHN renal, 109%; with A498 renal it was 101%; in the assay with CCRF-CEM leukemia, 102%; in the assay on MOLT-4 leukemia it was 98.3%.

For the compound `O=C(Nc1ccc2[nH]c3ccccc3c2c1)c1ccccc1Cl`, the growth is 61.3% with SN12C renal; 65.7% with UO-31 renal; 49.7% in the assay with TK-10 renal; 70% in the assay on ACHN renal; 27.2% in the assay with CAKI-1 renal; 44.7% in the assay on A498 renal. The growth was 40.1% in the assay on CCRF-CEM leukemia and 33.4% in the assay on MOLT-4 leukemia.

Regarding `COc1ccc(C2CC(c3ccc(Nc4ccnc5cc(Cl)ccc45)cc3)=NN2c2ccccc2)cc1` (stereo not drawn), the growth in the assay on SN12C renal was 91.9%; with UO-31 renal, 93.9%; with TK-10 renal it was 109%; with ACHN renal, 97.2%; with CAKI-1 renal, 85.1%; in the assay on CCRF-CEM leukemia, 69.8%. Also, the growth in the assay with MOLT-4 leukemia was 52.3%.

With `CC1=NOCC(=O)N1`, the growth with SN12C renal is 102%; with UO-31 renal it was 96.5%; in the assay with TK-10 renal, 103%; in the assay on ACHN renal, 102%; with CAKI-1 renal it was 96.3%; in the assay on A498 renal it was 111%. For the same compound, the growth with CCRF-CEM leukemia was 90.3%; in the assay on MOLT-4 leukemia, 102%.

Consider `NC(N)=N/N=C/c1ccccc1`, for which the growth in the assay with SN12C renal is 103%; with UO-31 renal, 88.3%; in the assay with TK-10 renal, 93.5%; in the assay with CAKI-1 renal, 86.9%; in the assay with A498 renal, 97.7%; in the assay with CCRF-CEM leukemia, 84.8%. Moreover, the growth with MOLT-4 leukemia is 95%.

With `COc1ccc(C2=NN(C=O)C(c3ccc(OS(=O)(=O)c4ccc(C)cc4)c(OC)c3)C2)cc1` (stereo not drawn), the growth in the assay on SN12C renal was 76.9%; in the assay with UO-31 renal, 53.9%; in the assay with TK-10 renal it was 73.2%; in the assay on ACHN renal it was 69.1%; in the assay with CAKI-1 renal it was 52.7%; in the assay on CCRF-CEM leukemia, 37.9%. Also, the growth in the assay on MOLT-4 leukemia was 40.7%.

As for `COc1ccccc1NC(=O)OCC12COCN1COC2`, the growth in the assay on SN12C renal is 100%; with UO-31 renal, 94.9%; with TK-10 renal, 108%; with ACHN renal, 102%; in the assay with A498 renal it was 80.5%; in the assay with CCRF-CEM leukemia, 102%. Also, the growth in the assay on MOLT-4 leukemia was 95.9%.

With `O=C1CC2(O)CSc3nc(=O)cc(n32)N1` (stereo not drawn), the growth is 96.9% in the assay with SN12C renal; 82.7% in the assay on UO-31 renal; 106% with TK-10 renal; 101% in the assay on ACHN renal; 92.5% with CAKI-1 renal; 101% in the assay on CCRF-CEM leukemia. Besides, in the assay on MOLT-4 leukemia, the growth was 107%.

With `Clc1ccc(-c2nc(Br)cn3ccnc23)cc1`, the growth is 86.5% in the assay with SN12C renal; 40.3% in the assay with UO-31 renal; 85.7% in the assay on TK-10 renal; 83.4% in the assay on ACHN renal; 73% in the assay with CAKI-1 renal; 76.6% with A498 renal. Also, the growth with CCRF-CEM leukemia is 92.8%; in the assay with MOLT-4 leukemia, 78.9%.

For the compound `C=CCn1c(C)nc2cc(Nc3nc(N4CCCC4)nc4nc[nH]c34)ccc21`, the growth was 36.8% in the assay on SN12C renal; 61.2% with UO-31 renal; 11.8% in the assay on TK-10 renal; 17.8% in the assay with ACHN renal; 89% with CAKI-1 renal; 1.35% (active) in the assay with A498 renal. Further, the growth in the assay on CCRF-CEM leukemia was 83.9%; with MOLT-4 leukemia, 89%.

In the case of `Cc1nc2ccc(Nc3nc(Cl)nc(N4CCOCC4)n3)cc2n1Cc1ccccc1`, the growth is 78.2% in the assay with SN12C renal; 73.8% with UO-31 renal; 44.7% with TK-10 renal; 104% in the assay on CAKI-1 renal; 91.7% in the assay with A498 renal; 45.7% with CCRF-CEM leukemia. Moreover, in the assay with MOLT-4 leukemia, the growth was 25.8%.

As to `Cc1cc(C)c2c(n1)sc1c(Nc3ccc(OCc4ccccc4)cc3)ncnc12`, the growth was 101% in the assay on SN12C renal; 85.1% in the assay on UO-31 renal; 92.4% in the assay on TK-10 renal; 106% in the assay on ACHN renal; 78.3% in the assay on A498 renal; 86.6% in the assay with CCRF-CEM leukemia. Moreover, the growth in the assay with MOLT-4 leukemia is 101%.

For the compound `COc1ccc(/C=C2\N=C(c3cccnc3)N(c3ccccc3)NC2=O)cc1`, the growth in the assay with SN12C renal was 105%; in the assay on TK-10 renal it was 101%; in the assay on ACHN renal, 115%; with CAKI-1 renal, 97.6%; in the assay with A498 renal it was 71.8%; in the assay on CCRF-CEM leukemia, -21.1% (active). The growth in the assay with MOLT-4 leukemia was 85.6%.

Take `COc1cc(C2CC(c3cccc(Nc4ccnc5cc(Cl)ccc45)c3)=NN2c2ccccc2)cc(OC)c1OC` (stereo not drawn): the growth is 68.1% in the assay with SN12C renal; 38% in the assay on UO-31 renal; 75.4% with TK-10 renal; 8.35% (active) in the assay with CAKI-1 renal; 73.3% in the assay with A498 renal; 57.1% in the assay on CCRF-CEM leukemia. Also, the growth with MOLT-4 leukemia was 74.4%.

For the compound `CCN(CC)C(Cl)=Nc1ccc(Cl)cc1`, the growth was 99.2% in the assay with SN12C renal; 87.8% in the assay with UO-31 renal; 101% with TK-10 renal; 98.5% in the assay with ACHN renal; 103% with CAKI-1 renal; 99.6% in the assay on A498 renal. The growth was 100% in the assay on CCRF-CEM leukemia and 95.7% with MOLT-4 leukemia.

For the compound `CC(=O)N1N=C(c2ccc(C)cc2)CC1c1cn(-c2ccccc2)nc1-c1cccc(Nc2ccnc3cc(Cl)ccc23)c1` (stereo not drawn), the growth is 46.2% with SN12C renal; 77.1% in the assay on UO-31 renal; 61.3% with TK-10 renal; 81.2% in the assay with ACHN renal; 101% in the assay on CAKI-1 renal; 82.2% with A498 renal. Also, the growth with CCRF-CEM leukemia was -19.7% (active); in the assay on MOLT-4 leukemia, 23.4%.

As for `CC(C)CC(NC(=O)OCC1c2ccccc2-c2ccccc21)C(=O)O` (stereo not drawn), the growth in the assay with SN12C renal is 104%; with UO-31 renal, 94.2%; with TK-10 renal it was 109%; in the assay on ACHN renal it was 112%; in the assay on CAKI-1 renal, 86.6%; in the assay on A498 renal, 95%. Also, the values for the growth in the assay with CCRF-CEM leukemia and in the assay on MOLT-4 leukemia were 98.7% and 96.2%, respectively.
